Screens (PubChem)
HT1080NT lethal – kills 2HG-producing HT-1080-NT fibrosarcoma cells | Potency, µM (titrated, usually from 46.1 µM), most hits filed as cytotoxic | 360,000 compounds, 1.6% hits | HT-1080-NT fibrosarcoma viability, CellTiter-Glo ATP luminescence, 48 h;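 further: NT is the 2HG producing partner of a matched IDH1 knockdown line; nearly all actives have a fitted effect of over 55% in size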
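Viability of the 2HG-overproducing fibrosarcoma line after 48 hours of compound exposure at 37 degrees C was determined by luminescence with CellTiter-Glo, and concentration-effect curves were then fitted and categorized.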
DT40 TDP1 no CPT – qHTS for Inhibitors of human tyrosyl-DNA phosphodiesterase 1 (TDP1): qHTS in cells in absence of CPT; DT40 Tdp1-/- hTDP1 cells, no CPT, ATP luminescence, 48 h; Potency, µM (doses to about 46.2 µM), actives largely listed as inhibitors; 420,000 compounds, 15% hits; further: nearly all actives have a fitted effect of over 55% in size
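A cellular qHTS used chicken DT40 cells lacking endogenous Tdp1 but carrying stably transfected human TDP1. Compounds were applied without camptothecin, and cell growth kinetics were judged by ATP-dependent luminescence after ≥48 hr.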
KB-V1 MDR tox – KB-V1 MDR subline cytotoxicity; 400,000 compounds, 3.4% hits; Potency, µM (titrated, usually from 46.1 µM), actives largely listed as cytotoxic; KB-V1 MDR cells viability, CellTiter-Glo, 72 h; further: nearly all actives have a fitted effect of over 60% in size
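KB-V1, DMEM (no phenol red) + 10% FBS; cpd pin-transferred, titration series; 72 h, 37 degrees C; CellTiter-Glo, luminescence. Data normalized, curve-fit.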
HT1080 IDH1KD tx – toxicity to HT-1080 IDH1 knockdown cells (counter line) | Potency, µM (doses to about 46.1 µM), hits mostly cytotoxic | AID 686971 | 360,000 compounds, 2% hits | HT-1080 IDH1 knockdown viability, ATP luminescence, 48 h
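% activity derives from luminescence (CellTiter-Glo), normalised to DMSO and no-cell wells. HT-1080-IDH1KD cells, 750/well, had 48 h compound exposure at 37 °C.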
KB-3-1 cytotox – KB-3-1 parental cell cytotoxicity | KB-3-1 viability, CellTiter-Glo ATP luminescence, 72 h | Potency, µM (titrated, usually from 46.1 µM), most hits filed as cytotoxic | 400,000 compounds, 1.4% hits; further: nearly all actives have a fitted effect of over 60% in size
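Viability of parental KB-3-1 cells, measured by CellTiter-Glo luminescence, followed a 72 h incubation at 37 °C with pinned compounds in phenol-red-free DMEM containing 10% FBS.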
TDP1 cell CPT – DT40-hTDP1 cell growth loss with CPT; 420,000 compounds, 12% hits; chicken DT40 Tdp1-/-;hTDP1 cells + 20 nM CPT, ATP luminescence, 48 h; Potency, µM (highest dose often 46.2 µM), usual class: inhibitors; further: nearly all actives have a fitted effect of over 55% in size
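Cell growth measured by CellTiter-Glo luminescence after a minimum 48 h, 37 C compound exposure with 20 nM CPT in Tdp1-knockout DT40 cells stably expressing hTDP1, seeded 400/well; qHTS titration format.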
A number is an active result; n = inactive; u = inconclusive; x = not tested or not shown. Compounds with a hit are over-represented: about 19% of the library has one in this group of screens. The call rests on the fitted dose curve; in most records, active means well fitted curve in the direction sought with a large enough effect; inconclusive means small, poorly fitted or top-dose-only effect, or another doubt; inactive means no such curve, though single readings can be large; an effect the other way counts as inactive or inconclusive.

SMILES	HT1080NT lethal	DT40 TDP1 no CPT	KB-V1 MDR tox	HT1080 IDH1KD tx	KB-3-1 cytotox	TDP1 cell CPT
CCNC(=O)c1cc2c(c(-c3cccc(-c4cncnc4)c3)n1)[C@@H](CCO)N(C(C)=O)C2	n	n	n	n	n	n
CC(C)NC(=O)c1cn([C@H]2CC[C@@H](NC(=O)/C=C/c3cccs3)CC2)nn1	x	n	x	x	x	u
CC(=O)Nc1cccc(-c2csc(C(C)(O)c3cccc(F)c3)n2)c1 (centres undefined)	n	u	n	n	n	23.1µM
O=C(Nc1ccc(S(=O)(=O)N2CCCCC2)cc1)C1CCCN(C(=O)c2ccc(Cl)cc2)C1 (centres undefined)	n	21µM	n	n	9.2µM	u
N#CC(C#N)=Cc1ccc(NC(=O)c2ccc(Br)cc2)cc1	n	16µM	n	n	n	21µM
CCCOc1ccc(/C=N/NC(=O)CN(c2ccc(OCC)cc2)S(C)(=O)=O)cc1	n	n	n	n	n	n
CCc1ccccc1N(CC)C(=O)c1cc2c(s1)-c1ccccc1OC2	x	x	n	x	n	x
Fc1ccc(Nc2nc(SCc3ccccc3F)nc3ccccc23)cc1	x	16µM	x	x	x	16µM
O=c1[nH]c(SCc2nc3ccccc3c(=O)n2-c2ccccc2)nc2ccccc12	u	u	n	u	n	11.6µM
O=C(NN1C(=O)C2C3c4ccccc4C(c4ccccc43)C2C1=O)c1ccc(Cl)cc1 (centres undefined)	n	n	16µM	n	n	n
Cc1ccc(-n2cnc3cc(C(=O)NCCC4=CCCCC4)ccc32)c(C)c1	x	u	n	x	n	u
O=S1(=O)OC(c2ccc(O)cc2)(c2ccc(O)cc2)c2ccccc21	x	n	x	x	x	n
CCCOc1ccc2c(=O)c(-c3cc(C(=O)OC)oc3C)c(C)oc2c1	n	18µM	u	n	n	13µM
Cc1ccc2c(c1)N(CC(=O)NC1CCCc3ccccc31)C(=O)CO2 (centres undefined)	n	n	16.4µM	n	n	n
CCOc1ccc(-c2nonc2NC(=O)COc2ccc(C)c(C)c2)cc1OCC	x	n	n	x	n	n
CCOc1ccc(/C=C2/SC(=O)NC2=S)cc1	n	u	n	n	n	n
N#Cc1ccc(C(C(=O)NC2CCCCC2)n2c(=O)c(-c3ccccc3)nc3ccccc32)cc1 (centres undefined)	n	u	n	n	n	u
CCOc1ccc(-c2cn3c(n2)sc2cc(C(=O)NCCc4ccc(OC)c(OC)c4)ccc23)cc1	x	10µM	n	x	n	12µM
Cc1cccc(NC(=O)C2CCN(S(=O)(=O)c3ccc4c(c3)OCCCO4)CC2)n1	n	21µM	u	u	u	u
CCCCc1nc2sc3c(SCCN(C)C)ncnc3c2c2c1CCC2	n	u	u	n	n	u
COc1ccc2[nH]c(-c3cccc(F)c3)cc(=O)c2c1	u	0.23µM	u	0.52µM	0.41µM	0.33µM
Cc1nc2c(C)cccc2cc1C(=O)N/N=C/c1cccnc1	n	6.51µM	n	u	n	5.17µM
O=C(Nc1ccc(N2CCN(C(=O)c3cccs3)CC2)cc1)c1cccc(F)c1	n	20.6µM	u	u	18.4µM	16.4µM
CCOc1ccc(C(=O)NCc2nc3cccnc3n2Cc2ccc(F)cc2)cc1OCC	x	n	x	x	x	n
CCOc1cc(C=O)cc(Br)c1OCC(N)=O	n	5.2µM	n	n	n	5.8µM
SMILES	HT1080NT lethal	DT40 TDP1 no CPT	KB-V1 MDR tox	HT1080 IDH1KD tx	KB-3-1 cytotox	TDP1 cell CPT
COc1cc(OC)cc(-c2c(-c3ccc(F)cc3)c3cc(-c4ccc(OC)nc4)ccc3n2C)c1	n	23µM	n	n	n	u
COc1ccc(OCC(=O)OCC(=O)NCC2CCCCC2)cc1	n	n	n	n	n	n
COc1ccccc1-c1nn2c(=O)cc(CN3CCN(C(=O)/C=C/c4ccccc4)CC3)nc2s1	x	23µM	n	x	n	u
COc1cc(C(O)c2nc(/C=C/c3ccc(C(F)(F)F)cc3)cs2)ccc1F (centres undefined)	u	u	n	u	n	u
CCc1c(-c2cccc(Br)c2)ncn1Cc1cccc(-c2ccccc2)c1	n	23.1µM	n	u	u	u
Clc1ccc(OCc2nc(-c3ccccn3)n[nH]2)cc1	u	u	4.61µM	10µM	u	u
CCOc1ccccc1C(=O)NCC(=O)OCc1csc(CC(=O)Nc2ccc(C)cc2)n1	n	n	x	n	x	u
CCOC(=O)c1cnc2c(C)c(Cl)ccc2c1N1CCN(CC)CC1	15µM	u	n	15µM	n	u
CCn1cc(C2=NOC(C(=O)Nc3cccc(C(C)=O)c3)C2)c(C)n1 (centres undefined)	n	u	n	n	u	16µM
CCCNC(=O)c1ccc(N2CCC3(CC2)CC(c2cccc(Br)c2)=NO3)c(NC(=O)c2ccc(Br)cc2)c1	n	n	n	n	n	n
COC(=O)c1ccc(N2CC3CNC(=O)C2(C(=O)OC)N3C)cc1 (centres undefined)	u	n	u	n	u	n
COCCn1c(C)cc(C(=O)CSc2nnnn2C2CCCC2)c1C	n	n	x	n	x	n
COc1ccccc1N(CC(=O)Nc1cccc(C(F)(F)F)c1)S(C)(=O)=O	n	n	n	n	n	n
COc1ccc(OC)c(-c2csc(NC(=O)c3ccc(F)cc3)n2)c1	u	u	n	u	u	7.3µM
CCn1nnc(NC(=O)c2ccco2)n1	n	n	n	n	n	n
Cc1cccc(OCc2nc(C#N)c(N3CC(C)CC(C)C3)o2)c1 (centres undefined)	n	u	u	n	n	6.5µM
COc1ccc(CNC(=O)Nc2cccc(C)c2)cc1	u	n	n	n	n	n
Cc1ccc(C(=O)N2CC=C(c3ccccc3)CC2)o1	n	u	n	n	n	u
